This note sets out measurements from PubChem BioAssay AID1626 (SRMLSC, 2009).

About 2,000 (0.91%) of roughly 220,000 compounds were called active. Inconclusive results (about 2%) are left out. These entries were drawn from the full list. Measured potencies and affinities stand elsewhere. Values without a mark were called inactive. Cut-off read from the data, not from the text of the source: inconclusive = inhibition above about 80% without an active follow-up result; inactive = below that; test concentration not stated here.

A short description of the assay: M. tuberculosis H37Rv growth inhibitors, H37Rv strain (AID 1626).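 Note: bacteria incubated seven days before Alamar blue readout; 0% = bacteria only wells and 100% = bacteria with antibiotic wells.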 To be noted: active compounds read high, concentration not given here.
The term inhibition denotes the drop in the measured response relative to a control, in per cent. Turning to `COc1ccc(N(C(=O)Nc2ccc(Cl)cc2)C2=NCCC2)cc1`, the inhibition was -4.11%. The result for `CCCN(CCC)CCCNC(=S)Nc1ccc2nc(N3CCN(C)CC3)cc(C)c2c1` reads -1.09%; that for `CCN(CC)C(NC(=O)Cc1ccccc1)C(Cl)(Cl)Cl` (stereo unspecified), -7.35%. As for `O=c1[nH]c(-c2ccccc2)nc2sc(-c3ccccc3)cc12`, the figure is 0.66%; as for `O=c1[nH]c(-c2ccncc2)nc2ccccc12`, -5.72%; as for `O=c1[nH]c(-c2ccccn2)cc2ccccc12`, -4.45%. As for `Cc1sc2nc(-c3ccncc3)[nH]c(=O)c2c1-c1ccccc1`, the figure is -3.4%; as for `c1ccc(-c2nc3cc4ccccc4cc3[nH]2)nc1`, -3.91%; as for `Cc1sc2nc(-c3ccccc3)[nH]c(=O)c2c1-c1ccccc1`, -4.26%. With `c1ccc(-c2nc3ccccc3[nH]2)nc1`, the inhibition is -3.79%. The result for `O=c1[nH]c(-c2cccnc2)nc2sc(-c3ccccc3)cc12` reads 6.5%; that for `O=[N+]([O-])c1cc(C(F)(F)F)ccc1NCCCN1CCOCC1`, 7.61%; that for `COc1cc(C(=O)Nc2cc(C)cc(C)c2)c(-n2cnnn2)cc1OC`, 5.79%. As for `CCC(C)OC(=O)C1=C(C)O[C@]23OC(N)=C(C#N)[C@]12C(=O)c1ccccc13` (stereo partly specified), the figure is 3.72%; as for `Clc1ccc(-c2ccn[nH]2)cc1`, 58.5%. As to `COC(=O)c1ccc(NS(=O)(=O)c2ccc3c(c2)oc(=O)n3C)cc1`, the inhibition is -7.58%. As for `CCOC(=O)C1CCN(c2nc(C)cc(C)c2C#N)CC1`, the figure is 2.49%; as for `Cn1c(SC2=CS(=O)(=O)c3ccccc32)nc2ccccc21`, 54.9%; as for `Cc1cc(C)nc(SC2=CS(=O)(=O)c3ccccc32)n1`, 3.84%. As for `CCOC(=O)c1sc(NC(=O)CSc2nncn2C)nc1C`, the figure is 4.68%; as for `O=C(c1ccc(N2C(=O)C3C4c5ccccc5C(c5ccccc54)C3C2=O)cc1)N1CCOCC1` (stereo unspecified), -4.29%. For the molecule `COC(=O)c1sc(OC)cc1OCc1ccc(C)cc1`, the inhibition is -1.7%.

Consider `CCC(NC(=O)c1ccc([N+](=O)[O-])cc1[N+](=O)[O-])c1ccccc1` (stereo unspecified), for which the inhibition was -5.13%.

On to `COc1ccccc1NC(=O)c1ccc([N+](=O)[O-])cc1[N+](=O)[O-]`, for which the inhibition is 3.09%. The result for `N#C/C(=C\c1ccc([N+](=O)[O-])cc1)C(=O)NCCCn1ccnc1` reads 3.27%. As for `CCSc1ccc(-c2nn(-c3ccccc3)cc2/C=C(/C#N)C(=O)NCCCOC)cc1`, the figure is -5.12%. Regarding `O=C(NCCCn1ccnc1)c1cn(-c2ccccc2)nc1-c1ccc(F)cc1`, the inhibition is 4.17%. The result for `CCCSc1ccc(-c2nn(-c3ccccc3)cc2/C=C(/C#N)C(=O)NCCCOC)cc1` reads -7.18%; that for `CSCCC(NS(=O)(=O)c1ccc(Cl)cc1)C(=O)OCC(=O)c1c(C)[nH]c2ccccc12` (stereo unspecified), -2.72%; that for `C/C=C(\C)C(=O)N1CC2(CC(c3cccc(NC(=O)CC(c4ccccc4)c4ccccc4)c3)=NO2)C[C@H]1C(N)=O` (stereo partly specified), 4.13%. As for `COc1ccccc1C(=O)C1CCCN(C(=O)CCC(=O)c2ccccc2)C1` (stereo unspecified), the figure is 4.79%. As for `O=C(CNc1cccc2ccccc12)N/N=C/C=C/c1ccco1`, the figure is -2.95%; as for `CCOC(=O)c1c(C)n(-c2ccc(C)cc2)c2ccc(OCC(O)CNCC3CCCO3)cc12` (stereo unspecified), 0.55%; as for `CCOC(=O)c1c(C)n(-c2ccc(C)cc2)c2ccc(OCC(O)CN3CCN(C)CC3)cc12` (stereo unspecified), -2.8%.

As to `Cc1cccc(N(C(=O)C(F)(F)F)C(C(=O)NC2CCCCC2)c2cccs2)c1` (stereo unspecified), the inhibition was -0.05%.

Turning to `Cc1ccc(-c2csc(NC(=O)/C=C/c3cccs3)n2)cc1C`, the inhibition is 51.8%. As for `Cc1cccc(NC(=O)/C=C/c2cccs2)n1`, the figure is -10.1%; as for `O=C(/C=C/c1cccs1)Nc1nccs1`, -4.27%. The result for `O=C(/C=C/c1cccs1)Nc1nc(-c2ccccc2)cs1` reads -0.14%; that for `Cn1nc(C(=O)Nc2sccc2C(N)=O)ccc1=O`, -1.96%; that for `COc1ccc2oc(=O)c(C(=O)N3CCN(c4ccccc4C)CC3)cc2c1`, -3.36%. As for `O=C(N/N=C/c1sc(N2CCOCC2)nc1-c1ccccc1)c1ccccc1F`, the figure is -7.96%; as for `N#C/C(=C\c1sc(N2CCOCC2)nc1-c1ccccc1)C(=O)Nc1cccc2ccccc12`, 49.2%; as for `COC(=O)c1ccc(-n2nnnc2SCc2nn[nH]n2)cc1`, -5.62%.

Consider `Cn1c(N)c(C(=O)CSc2ncn[nH]2)c(=O)n(C)c1=O`, for which the inhibition was -13.1%. As for `Cc1nn2c(Nc3ccccc3)c3c(nc2c1-c1ccccc1)CCC3`, the inhibition was 7.77%. As for `Cc1nn2c(NCCCN(C)C)c3c(nc2c1-c1ccccc1)CCCC3`, the figure is 10.8%; as for `COc1ccc(Nc2c3c(nc4c(-c5ccccc5)c(C)nn24)CCC3)cc1`, 13.4%; as for `Cc1nn2c(NCCN(C)C)c3c(nc2c1-c1ccccc1)CCC3`, -3.03%. The result for `COc1ccc(C(C)=O)cc1CSc1nnc(-c2ccncc2)n1C` reads -2.28%; that for `Cn1c(-c2csc(-c3cccc(C(F)(F)F)c3)n2)n[nH]c1=S`, 3.67%. As for `Cc1ccc(C(=O)NCCSC2CCCCC2)cc1S(=O)(=O)Nc1ccccc1`, the figure is -1.4%; as for `O=C(NCc1cccnc1)C(C(=O)c1ccc(F)cc1)n1ccccc1=O` (stereo unspecified), -8.48%; as for `CCC(=O)NCCc1nc2ccccc2n1CC(=O)c1ccccc1`, -2.01%. Turning to `C=CCn1c(=O)c2ccccc2n2c(SCC(=O)c3ccccc3)nnc12`, the inhibition was 6.67%. For the molecule `CCN(CC)CCOc1ccc(/C(=C(/Cl)c2ccccc2)c2ccccc2)cc1`, the inhibition is 41%. As for `CN(C)CCOc1ccc(/C(=C(/CCCl)c2ccccc2)c2ccccc2)cc1`, the figure is 59.6%. The result for `CCCC(=O)Nc1ccc(C(=O)n2nnc3ccccc32)cc1` reads -6.7%; that for `COc1ccccc1N1CCN(c2cc(=O)n(Cc3ccc(F)cc3)c(=O)[nH]2)CC1`, 12.4%; that for `O=S(=O)(c1cccs1)N1CCN(c2ccc(O)cc2)CC1`, -12.2%. The result for `Cc1ccc(CN(Cc2ccco2)C(=S)NCC(=O)NC2CC2)cc1` reads 5.98%; that for `CCc1nnc(NS(=O)(=O)c2ccc(NC(=O)c3cc4ccccc4oc3=O)cc2)s1`, 61.4%. Turning to `O=C(Nc1ccccc1)c1ccc2ccccc2n1`, the inhibition was 8.34%. The result for `CCc1nnc(NC(=O)c2ccc(OC)cc2)s1` reads 2.91%; that for `Cc1sc(NC(=O)c2cc3ccccc3oc2=O)c(C(=O)OC(C)C)c1-c1ccccc1`, -5.1%; that for `CCOC(=O)c1c(-c2ccccc2)csc1NC(=S)NC`, 18.6%.

With `CCOc1ccccc1C(=O)Nc1nnc(CC)s1`, the inhibition was -4.9%. In the case of `CCc1nnc(NC(=O)c2cc(C)nc3ccccc23)s1`, the inhibition was -1.08%. Consider `Cc1nc2ccc(NC(=O)c3ccc4ccccc4n3)cc2s1`, for which the inhibition is -4.06%. The result for `CN(C)CCCN(Cc1ccccc1)C(=S)Nc1ccc(OC(F)F)cc1` reads 4.19%; that for `Cc1cc(C)n(-c2nc3ccccc3nc2Nc2ccc3c(c2)OCO3)n1`, 13.5%. As for `Cc1cccc(NC(=S)NCc2cccs2)c1C`, the figure is 9.19%; as for `Cc1ccnc(NS(=O)(=O)c2ccc(Cl)nc2)c1`, -4.15%; as for `CCNC(=S)/N=C(/Nc1ccc(OC)cc1)Nc1nc(C)cc(C)n1`, -8.72%.

`CCSc1nnc(NC(=O)c2ccccc2)s1`: the inhibition is 0.13%. Turning to `CCSc1nnc(NC(=O)c2cccc3ccccc23)s1`, the inhibition is 3.82%. For `CCc1nnc(NC(=O)c2ccncc2)s1`, the inhibition is -7.55%. As for `CCc1nnc(NC(=O)c2c(OC)cccc2OC)s1`, the figure is -2.43%; as for `CCC(CC)c1nnc(NC(=O)c2ccco2)s1`, -8.07%. As for `CCC(CC)c1nnc(NC(=O)c2cc(-c3ccccc3)nc3ccccc23)s1`, the figure is 65.7%; as for `O=C(CSC1=NCCN1)NC12CC3CC(CC(C3)C1)C2`, -6.99%. Turning to `CCN(CC)S(=O)(=O)c1cc([N+](=O)[O-])ccc1N=Nc1c(O)[nH]c2ccccc12`, the inhibition was 0.25%. The result for `COc1cccc(/C=N/NC(=S)Nc2cccnc2)c1` reads 3.92%. As for `Cc1nnc(SCC(=O)N2CCC(Cc3ccccc3)CC2)n(N)c1=O`, the figure is 7%. As for `COc1ccc(C2Nc3ccccc3C(=O)N2NC(=O)c2ccccc2)cc1OC` (stereo unspecified), the figure is 2.58%; as for `COc1cccc(NC(=O)CN(C)CC(=O)Nc2ccc(Cl)cc2[N+](=O)[O-])c1`, 7.39%. `Cc1cc(NCCN2CCOCC2)n2nc(C)c(-c3ccc(Cl)cc3)c2n1`: the inhibition is 17.9%. The result for `Cc1cc(NCCCn2ccnc2)n2nc(-c3ccc(F)cc3)cc2n1` reads -4.87%; that for `Cc1cccc(-c2cc3nc(C)cc(NCCCn4ccnc4)n3n2)c1`, 5.02%; that for `Cc1cc(NCCCn2ccnc2)n2nc(C)c(-c3ccccc3)c2n1`, -2.71%. The result for `COCCNc1cc(C)nc2cc(-c3ccc(C)cc3)nn12` reads -4.32%; that for `Cc1cccc(-c2cc3nc(C)cc(NCCCN(C)C)n3n2)c1`, -0.01%; that for `CCC(=O)Nc1ccccc1C(=O)OCc1ccc(C(=O)c2ccccc2)cc1`, 27.4%.

`Nn1c(SCC(=O)N2CCOCC2)nnc1C1CC1`: the inhibition was -3.01%. As for `CCOC(=O)c1cc(N)cc([N+](=O)[O-])c1`, the figure is 5.48%.

Consider `Cc1cccc(C)c1NC(=S)N1CCCN(C)CC1`, for which the inhibition was -1.16%.
